Values joined by “and” are separate entries in the source; they are usually repeats but may differ in a detail not shown here. Equal entries are not always repeated. Compounds without any hit were thinned out: in the full panel of roughly 83,000, 20% have a hit.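 48-hour exposure, single concentration, 96-well plates; percent growth endpoint where 0 means no net growth. Active: below 10.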 Values without a mark were called inactive. Where a SMILES comes first, the peptide text is derived from it.
Tested on: SN12C renal
Assay: NCI-60 one-dose screen, 48 h (100 = growth as untreated, 0 = no growth, -100 = all killed)
Settings: 10 µM unless noted

| Compound | growth |
| --- | --- |
| NC(Cc1c[nH]c2ccccc12)C(=O)O (stereo not drawn) | 101% |
| CC(C)NC(=O)N/C=C(\C#N)C(N)=O | 99.1% |
| CC(=O)OCC1OC(OC(C)=O)C(OC(C)=O)C(OC(C)=O)C1OC(C)=O (stereo not drawn) | 104% and 105% |
| Cc1cc(-c2ccc(N=Nc3ccc4c(S(=O)(=O)O)cc(S(=O)(=O)O)c(N)c4c3O)c(C)c2)ccc1N=Nc1ccc2c(S(=O)(=O)O)cc(S(=O)(=O)O)c(N)c2c1O | 99.1% |
| COc1ccc(C(=O)CC(c2ccccc2)C(C#N)c2ccccc2)cc1 (stereo not drawn) | 86.8% |
| Cc1ccc(=O)[nH]n1 | 107% and 99.3% |
| O=C1C=C(Nc2ccccc2)c2ccccc2C1=O | 20.9% and 93.6% |
| CN1CNC(=O)NC1 | 105% and 102% |
| COc1cc(C(O)C2C(=O)OCC2C2(c3ccc4c(c3)OCO4)SCCCS2)cc(OC)c1OC (stereo not drawn) | 101% |
| O=C(O)/C=C\C(=O)Nc1cccc2ccccc12 | 97.6% and 92.3% |
| NN1CCOC(c2ccccc2)C1 (stereo not drawn) | 102% |
| c1ccc(-c2nc3ccccc3s2)cc1 | 88.7% |
| NC(Cc1ccccc1)C(=O)NC(Cc1ccccc1)C(=O)O (stereo not drawn) (H-Phe-Phe-OH; configuration not given here) | 103% and 101% |
| COc1ccc2cc1Oc1ccc(cc1)C[C@H]1c3cc(c(OC)cc3CCN1C)Oc1c(OC)c(OC)cc3c1[C@H](C2)N(C)CC3 | 82.2% |
| Oc1ccc(Cc2ccccc2Cl)c(O)c1 | 91.2% |
| CN(C)c1ccc(/C=C\C(=O)c2ccccc2)cc1 | 95.6% and 98.8% and 95% |
| c1ccc2c(c1)OC1OC2Oc2ccccc21 | 98.9% |
| NC1CCC(C(=O)O)CC1 (stereo not drawn) | 97% and 103% |
| CC1(C)COC(=S)N1 | 93.5% |

| Compound | growth |
| --- | --- |
| C/C(=C\c1ccccc1)c1ccccn1 | 95.8% |
| CCN(CCNS(C)(=O)=O)c1ccc(N)c(C)c1 | 88.1% and 93.5% |
| O=CN1CCCCC1 | 104% |
| CCCCOC(=O)/C=C\C(=O)NC(N)=O | 87.2% |
| CC[C@H](CC[C@@H](C)[C@H]1CC[C@H]2[C@@H]3CC=C4C[C@@H](O)CC[C@]4(C)[C@H]3CC[C@]12C)C(C)C | 94.7% and 105% |
| N#CC(C#N)N=Nc1ccc(Cl)cc1 | 33.5% |
| O=C1OC(C(O)C(O)CO)C(O)=C1O (stereo not drawn) | 107% and 101% |
| CCCCCCCCCCCCCCCCC(C(=O)O)C(O)(CC(=O)O)C(=O)O (stereo not drawn) | 110% and 17.4% |
| CC(C)C(C)(C)c1ccc(O)cc1 | 102% |
| OCC1OC(O)C(O)C(O)C1O (stereo not drawn) | 103% |
| CC1CCC2(OC1)OC1CC3C4CC=C5CC(O)CCC5(C)C4CCC3(C)C1C2C (stereo not drawn) | 100% |
| O=C(/C=C/c1ccccc1)c1ccccc1 | 100% |
| O=c1[nH]cnc2c1ncn2C1OC(CO)C(O)C1O (stereo not drawn) | 99.8% and 121% and 96.1% |
| Nc1ccc2c(O)cc(S(=O)(=O)O)cc2c1 | 95.4% and 86.9% |
| CC1CCC2(C(=O)O)CCC3(C)C(=CCC4C5(C)CCC(O)C(C)(C)C5CCC43C)C2C1C (stereo not drawn) | 79.3% and 99.7% |
| CC1CCC(C(C)C)C(NNC(N)=O)C1 (stereo not drawn) | 101% |
| CC(=O)Nc1ccc(S(N)(=O)=O)cc1 | 97.5% and 102% |
| Cc1cc2ccccc2cn1 | 94% and 104% |
| C#CCOC(=O)Nc1ccccc1 | 101% |
